Screens (PubChem)
Compounds with a hit are over-represented: about 3.4% of the library has one in this group of screens.
GPR151 activ: activates the human receptor GPR151 | Q8TDV0 | PathHunter beta-arrestin GPR151 cells, luminescence | activation, % at 11.2 µM | hit rate 1% among 650,000; in the data active means activation above about 4.9%
MITF primary: human MITF inhibition, primary screen | O75030 | AlphaScreen MITF homodimerization, bead proximity signal | inhibition, % at 2.6 µM | hit rate 0.91% among 650,000 | AID 1259374; in the data active means inhibition above about 50%
Target sequence (O75030 whole entry, looked up): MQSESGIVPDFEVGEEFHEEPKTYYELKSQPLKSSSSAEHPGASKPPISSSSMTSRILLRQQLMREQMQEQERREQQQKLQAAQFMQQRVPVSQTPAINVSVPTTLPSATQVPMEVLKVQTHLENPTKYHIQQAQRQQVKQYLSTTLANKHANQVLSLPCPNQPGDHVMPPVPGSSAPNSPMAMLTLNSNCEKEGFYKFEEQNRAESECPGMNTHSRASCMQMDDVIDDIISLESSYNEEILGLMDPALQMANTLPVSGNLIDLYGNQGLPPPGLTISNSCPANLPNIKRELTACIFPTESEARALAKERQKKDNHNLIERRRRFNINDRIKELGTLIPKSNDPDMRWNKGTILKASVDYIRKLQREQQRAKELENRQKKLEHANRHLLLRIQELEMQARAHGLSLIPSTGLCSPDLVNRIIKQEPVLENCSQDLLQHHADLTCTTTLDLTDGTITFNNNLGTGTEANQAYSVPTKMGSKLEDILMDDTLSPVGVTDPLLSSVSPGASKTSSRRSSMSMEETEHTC
TEAD-YAP inh: TEAD-YAP interaction inhibition; hit rate 1.4% among 640,000; inhibition, % at 9.12 µM; HEK-TIYL cells, TEAD-Gal4/YAP UAS-luciferase luminescence; AID 1259422; in the data active means inhibition above about 32%
FBW7 act: activators of human E3 ligase FBW7. AlphaScreen FBW7–phospho-cyclin E peptide binding, activator screen. normalized activity (activation), % at 26.1 µM. hit rate 0.13% among 650,000; in the data active means normalized activity above about 1.9%;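 further: purified mutant Fbw7 with reduced substrate affinity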
GPR151 conf act: confirmation of human GPR151 activators. shares compounds with GPR151 activ. GPR151 PathHunter beta-arrestin cells, luminescence, 90 min; % of EA-reagent control over plate median. activation, % at 11.2 µM. 6,700 tested, under 10 active;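 active means mean percent activation across replicates above the confirmation screen cutoff of 4.91%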
GPR119 counter: activates human GPR119 in a GPR151 counter-screen | shares compounds with GPR151 activ | GPR119 PathHunter beta-arrestin cells, luminescence, 90 min; 0 = compound-well median, 100 = enzyme-acceptor control | activation, % at 11.2 µM | hit rate 0.3% among 6,700 | AID 1508611;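 active means mean percent activation in the counterscreen above 29.09%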;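 further: counterscreen on off-target GPR119 to flag nonselective hits from the GPR151 activator screen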
Large screens that a line does not name were inactive (follow-up assays come after a bar, where shown); ! = a repeat was not active.

O=C(O)CCCCCN1C(=O)C(O)=C(C(=O)/C=C/c2ccccc2)C1c1ccccc1Cl (stereo not drawn)	GPR151 activ 5.0 | GPR151 conf act inactive | GPR119 counter inactive
CC(=O)NCCNC(=O)c1ccc(-c2ccccc2)nc1NCCc1ccccn1	GPR151 activ 5.1 | GPR151 conf act inactive | GPR119 counter inactive
O=C1N=C(N2CCCC2C(=O)O)S/C1=C\c1ccco1 (stereo not drawn)	GPR151 activ 11 | GPR151 conf act inactive | GPR119 counter inactive
Clc1ccc(-c2cnc3ccc(NCCc4ccccn4)nn23)cc1	none
Cc1cc2c(cc1C)C(c1cc([N+](=O)[O-])ccc1Cl)CC(=O)N2 (stereo not drawn)	GPR151 activ 5.0 | GPR151 conf act inactive | GPR119 counter inactive
Cc1ccc(C(C)C)c(OCCOCCN2CCNCC2)c1	none
Clc1nc(NCc2ccccc2)c2ncn(-c3ccccc3)c2n1	GPR151 activ 5.0 | GPR151 conf act inactive | GPR119 counter inactive
CCOC(=O)Cc1csc(NC(=O)CSc2nc(C)cc(C)n2)n1	GPR151 activ 5.6 | GPR151 conf act inactive | GPR119 counter inactive
Cc1ccc(-n2c(SCC(=O)N3CCCC3)nc3c(sc(=S)n3-c3cc(C)ccc3F)c2=O)cc1	GPR151 activ 6.7 | GPR151 conf act inactive | GPR119 counter inactive
CC1Cc2ccccc2N1C(=O)CSc1nnc(-c2ccccc2)n1C (stereo not drawn)	none
Cc1cc(N2CCN(C(=O)c3ccc(Cl)cc3Cl)CC2)c(F)cc1[N+](=O)[O-]	GPR151 activ 6.8 | GPR151 conf act inactive | GPR119 counter inactive
Oc1ccccc1-c1nnc(-c2ccc(F)cc2)o1	none
Cc1cc(C)c(-c2csc(NC(=O)CN3C(=O)C4CC=CCC4C3=O)n2)c(C)c1 (stereo not drawn)	none
CSC1=NC(c2cccc([N+](=O)[O-])c2)C(C(=O)OC(C)C)=C(C)N1 (stereo not drawn)	GPR151 activ 5.1 | GPR151 conf act inactive | GPR119 counter inactive
COc1cc2ccccc2cc1C(=O)OCC(=O)c1ccc([N+](=O)[O-])cc1	none
COc1ccc2ccccc2c1C1C(C(C)=O)=C(C)N=c2s/c(=C\c3ccc(N(C)C)cc3)c(=O)n21 (stereo not drawn)	none
COc1ccc(CNC(=O)c2c(OC)cc(=O)n3c2CCN(C(=O)C(C)(C)C)CC3)cc1	none
Cc1ccc(OCC(=O)NC(=S)Nc2ccc([N+](=O)[O-])cc2)cc1	none
N#Cc1ccc(S(=O)(=O)NCCc2ccncc2)cc1	GPR151 activ 5.2 | GPR151 conf act inactive | GPR119 counter inactive
CCc1ccc(C2C(C(=O)OC(C)C)=C(C)NC3=C2C(=O)CC(c2cccs2)C3)s1 (stereo not drawn)	none
COc1ccc(CN2CCCCCC2)cc1	none
S=c1nc2c(n[nH]1)c1ccccc1n2CCc1ccccc1	GPR151 activ 6.5 | GPR151 conf act inactive | GPR119 counter inactive
NN1C(=O)c2ccccc2NC1C1CC=CCC1 (stereo not drawn)	GPR151 activ 20 | GPR151 conf act inactive | GPR119 counter inactive
C=CCOc1ccccc1/C=N/NC(=O)c1cccc(I)c1	GPR151 activ 10.7 | GPR151 conf act inactive | GPR119 counter inactive
CC(=O)N1CCN(Cc2ccccc2Br)CC1	GPR151 activ 7.9 | GPR151 conf act inactive | GPR119 counter inactive
CCCCN(CC)S(=O)(=O)c1ccccc1	none
CCCC1(C)N=C(c2ccc(CC)cc2)CC(c2cc(Br)ccc2O)N1 (stereo not drawn)	GPR151 activ 11 | GPR151 conf act inactive | GPR119 counter inactive
Cc1ccccc1-n1c2nc(=O)[nH]c(=O)c-2cc2c(Cl)cccc21	GPR151 activ 8.3 | GPR151 conf act inactive | GPR119 counter inactive
Cc1ccc(N=Cc2ccccc2O)cc1C#N	GPR151 activ 5.6 | GPR151 conf act inactive | GPR119 counter inactive
COc1ccc(-c2nc(-c3ccncc3)no2)cc1	none
CCOC(=O)C1CCN(Cc2cccc(OC)c2OC)CC1	none
CCOC(=O)CN1C(=O)C(Cl)(Cl)c2ccccc21	none
CCOc1ccc(/C=C2\SC(=S)N(C(CC)C(=O)O)C2=O)cc1 (stereo not drawn)	GPR151 activ 6.0 | GPR151 conf act inactive | GPR119 counter inactive
CCCc1nc(C(C)(C)O)c(C(=O)OCc2oc(=O)oc2C)n1Cc1ccc(-c2ccccc2-c2nn[nH]n2)cc1	GPR151 activ 11! | GPR151 conf act inactive | GPR119 counter inactive
N#Cc1ccc(Oc2ccc(NC(=O)/C=C\C(=O)O)cc2)cc1	GPR151 activ 5.3 | GPR151 conf act inactive | GPR119 counter inactive
C=CCN(c1ccccc1)S(=O)(=O)c1ccc(F)c(C(=O)Nc2ccc(CC)cc2)c1	none
N#Cc1sc2ncc3c(c2c1N)CCCC3	GPR151 activ 9.7 | GPR151 conf act inactive | GPR119 counter inactive
CC(C)n1cnc2c(NC3CCN(Cc4ccccc4)CC3)nc(-c3ccc(N4CCN(C)CC4)cc3)nc21	none
NC(=O)c1c(NC(NC(=O)c2ccc(Cl)cc2)(C(F)(F)F)C(F)(F)F)sc2c1CCCC2	none
O=[N+]([O-])c1cc([N+](=O)[O-])c2nonc2c1Nc1cccc(C(F)(F)F)c1	GPR151 activ 7.1 | GPR151 conf act inactive | GPR119 counter inactive
N#C/C(=C\c1ccc(-c2nc3ccccc3s2)o1)C(N)=O	none
CCCn1c(SCC(=O)NC2CCCCC2C)nnc1-c1ccncc1 (stereo not drawn)	none
Cc1cc(-c2cncnc2C2CCCN(Cc3cccnc3)C2)on1 (stereo not drawn)	none
COC(=O)CSc1nnc(CNC(=O)c2cccc(F)c2)n1C	GPR151 activ 5.2 | GPR151 conf act inactive | GPR119 counter inactive
CNC(=O)c1ccc(CN2CCC(Cc3ccccc3)CC2)cc1	none
COc1ccccc1NS(=O)(=O)c1ccc(CN2C(=O)c3cccnc3C2=O)cc1	GPR151 activ 7.3 | GPR151 conf act inactive | GPR119 counter inactive
O=[N+]([O-])c1ccc(Nc2nc3nonc3nc2Nc2ccc([N+](=O)[O-])cc2)cc1	none
CC1=NN(c2cccc(F)c2)C(=O)C1	none
Cc1ccc2nc(CSc3nc4sc(C)cc4c(=O)n3C)[nH]c2c1	none
CCCOC(=O)c1ccc(OCC(O)CN(CCO)CCO)cc1 (stereo not drawn)	GPR151 activ 5.1 | GPR151 conf act inactive | GPR119 counter inactive
Clc1c(Cl)c(C2=NOC(c3ccccc3)C2)c(Cl)c(C2=NOC(c3ccccc3)C2)c1Cl (stereo not drawn)	none
CC1(C2CCN(C(=O)Cc3cccc(F)c3)CC2)NC(=O)N(CCN2CCOCC2)C1=O (stereo not drawn)	none
O=C(CCCn1cccc1)Nc1ccc(F)cc1F	GPR151 activ 6.7 | GPR151 conf act inactive | GPR119 counter inactive
